The values below come from PubChem BioAssay (NCATS).

Assay [1] is described as follows: AP1 Signaling Pathway (AID 357; active = well fitted curve in either direction with a large enough effect, not every such curve was filed as active;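 also: ME-180 reporter cells stimulated with EGF at its EC50 level; % is scaled to controls: 0 for no effect and ±100 for the full control effect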). The note with it: ME-180 AP-1-bla reporter, EGF-induced, beta-lactamase ratio, 5 h; at 38 µM (top of the series). The method in brief:
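Beta-lactamase reporter under AP-1 response element, ME-180 background. Stimulus: EC50 EGF. Compound exposure 5 h, 37 °C. Detection: CCF4, 2.5 h RT, 460/530 nm. Values: AC50 from titration.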

The nature of assay [2]: NFAT Signaling Pathway (AID 444; active = well fitted curve in either direction with a large enough effect, not every such curve was filed as active;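 also: carbachol stimulus at about its EC50 of 1 µM final; % is scaled to controls: 0 for no effect and ±100 for the full control effect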). The settings on record: Jurkat NFAT-bla M1, carbachol, beta-lactamase ratio, 5 h; at 38 µM (top of the series). The method in brief:
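Read-out: CCF4 FRET ratio (460 nm/530 nm) after 1 h RT dye loading, used for %activity and AC50 from titration series. Cells: Jurkat NFAT-β-lactamase/M1 line, treated with compound plus 1 uM carbachol for 5 h, 37 °C.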

Assay [3] can be described thus: Stat Signaling Pathway (AID 446; active = well fitted curve in either direction with a large enough effect, not every such curve was filed as active;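 also: ME-180 cervical cancer cells given 40 pM IL-6 alongside compound; SIE-controlled beta-lactamase reporter measured as 460/530 nm FRET emission ratio; % is scaled to controls: 0 for no effect and ±100 for the full control effect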). The note with it: ME-180 (cervical carcinoma) SIE beta-lactamase reporter, IL-6 stimulated, 5 h; at 38 µM (top of the series). A digest of the protocol:
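Emission at 460 and 530 nm (excitation 405 nm) reports SIE-controlled beta-lactamase in ME-180 cells. Cells received compound with 40 pM IL-6 for 5 hrs at 37 C; data scaled between 300 pM IL-6 and 125 nM JAK-inhibitor controls.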

Assay [4] concerns the target Glucocorticoid receptor (Homo sapiens) (UniProt P04150). The assay is described as follows: GR-GFP Redistribution (AID 450;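 active = compounds whose dose series gives a full or clear partial fitted curve of increased nuclear translocation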; also: potency is read from the fitted curve at half-maximal effect). The note with it: U2OS GR-GFP nuclear translocation, laser cytometry, 2 h.
The target is the same in assay [5]. The assay is described as follows: GR-EFC Redistribution (AID 451; calls by dose curve; also: potency is read from the fitted curve at half-maximal effect). The settings on record: CHO-K1 GR-EFC translocation, beta-gal luminescence, 2 h. A digest of the protocol:
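Translocation of GR-ED fusion to nuclear EA restores b-gal, read by luminescence after 1 h room-temperature detection. Engineered CHO-K1 biosensor cells, 1,000/well, exposed 2 h at 37 C to titrations up to 46 uM final.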

In assay [6] the target is Mitogen-activated protein kinase 10 (Mus musculus) (UniProt Q61831). The assay is described as follows: JNK3 AlphaScreen Assay (AID 530; active = well fitted curve in either direction with a large enough effect, not every such curve was filed as active;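 also: kinase came from lysate of stimulated human HepG2 cells; signal reports phosphorylation of biotinylated GST-cJun 1-79 at Ser73 with 10 µM ATP; % is scaled to controls: 0 for no effect and ±100 for the full control effect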). A digest of the protocol:
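qHTS titrations with 15 min compound pre-incubation before adding ATP (10 uM final). Read-out: AlphaScreen of Ser73-phosphorylated biotin-GST-cJun using HepG2 lysate JNK3 activated by IL-1β and TNFα.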
A general note: Bead proximity is the source of the signal in Alpha formats.

Assay [7] deals with 3',5'-cyclic-AMP phosphodiesterase 4B (Homo sapiens) (UniProt Q07343). The assay is described as follows: qHTS Assay for Inhibitors of PDE-IV (AID 607; active = well fitted activation curve with a large enough effect in the main read-out, with a control signal flat, not every such curve was filed as active; also: % of control where 0% means no effect). A digest of the protocol: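 The readout is membrane depolarisation from a cAMP-sensing CNG channel, detected with a potential dye at ex 535/em 590. Cells were HEK293-derived (endogenous PDE-IV) at 1000 cells/well, titrated up to 22.9 uM final.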
3',5'-cyclic-AMP phosphodiesterase 4B (Homo sapiens), sequence (Q07343 whole entry, looked up): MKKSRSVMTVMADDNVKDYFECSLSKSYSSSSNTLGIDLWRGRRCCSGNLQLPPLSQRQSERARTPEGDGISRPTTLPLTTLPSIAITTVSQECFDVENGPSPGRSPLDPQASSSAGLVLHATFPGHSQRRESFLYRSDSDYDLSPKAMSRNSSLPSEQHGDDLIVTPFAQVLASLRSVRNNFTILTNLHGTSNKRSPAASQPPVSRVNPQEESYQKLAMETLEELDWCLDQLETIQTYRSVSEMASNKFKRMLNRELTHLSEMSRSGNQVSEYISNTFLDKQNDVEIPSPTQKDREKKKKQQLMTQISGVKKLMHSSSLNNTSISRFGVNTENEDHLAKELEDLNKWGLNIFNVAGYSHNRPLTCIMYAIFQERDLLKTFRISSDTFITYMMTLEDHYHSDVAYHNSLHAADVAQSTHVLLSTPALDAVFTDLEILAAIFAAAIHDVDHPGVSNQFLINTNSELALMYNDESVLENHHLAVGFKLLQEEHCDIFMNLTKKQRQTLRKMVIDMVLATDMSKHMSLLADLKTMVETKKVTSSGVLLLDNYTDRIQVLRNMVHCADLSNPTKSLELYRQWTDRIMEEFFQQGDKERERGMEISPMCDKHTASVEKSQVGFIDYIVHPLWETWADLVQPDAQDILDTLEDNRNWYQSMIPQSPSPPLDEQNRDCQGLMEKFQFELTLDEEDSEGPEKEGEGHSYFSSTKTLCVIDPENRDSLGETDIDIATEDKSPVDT

Assay [8] deals with Guanine nucleotide-binding protein G(i) subunit alpha-1 (Homo sapiens) (UniProt P63096). The assay is described as follows: qHTS Assay for Inhibitors of RGS12 GoLoco Motif Activity (Green Fluorophore) (AID 879).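 Also: 0% = labeled peptide with Gαi1 and full inhibition = labeled peptide alone without protein; negative values mean loss of peptide binding seen as reduced polarization.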 The method in brief:
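A drop in FITC polarization marked displacement of the FITC-tagged RGS12 GoLoco peptide (10 nM) from Gαi1 (50 nM). Compounds were incubated 10 min at room temperature in Tris pH 7.5 buffer containing 150 mM NaCl, 0.1 mM GDP and 0.05% NP40; unlabeled peptide titration served as control.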

A short description of assay [9]: qHTS Assay for Identification of Small Molecule Agonists for Thrombopoietin (TPO) Signaling Pathway (AID 917). Also: % is scaled to controls: 0 for no effect and ±100 for the full control effect. The method in brief:
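Cell-based luciferase reporter screen. Mouse Ba/F3 line stably expressing human TPO receptor; IL-3 removed overnight before plating. Co-treatment with compound and EC50 TPO (26 pM), 24 hrs at 37 C, then luminescence.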

For assay [10], the target named is Muscarinic acetylcholine receptor M1 (Rattus norvegicus) (UniProt P08482). The assay is described as follows: qHTS Assay for Antagonists of Acetylcholine Muscarinic M1 Receptor: Measurement of IP-One Response (AID 944). Also: nearly all actives have a fitted effect of over 75% in size. The method in brief:
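Antagonist mode with rat M1 receptor transfected into CHO cells. Compound is added first for 10 min, carbachol at its EC80 follows for 30 min, and lysis reagents then allow TR-FRET detection of accumulated IP1.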

Assay [11] deals with Pyruvate kinase (Leishmania mexicana) (UniProt Q27686). Description: qHTS Validation Assay for Inhibitors of Leishmania Mexicana Pyruvate Kinase (AID 945).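 Also: 0% = DMSO only neutral control wells.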 A digest of the protocol:
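qHTS eight-point titrations against 0.2 nM LmPYK (E451W) in imidazole buffer pH 7.2 with 0.5 mM PEP, 0.1 mM ADP; 1 h, room temperature. Readout: PKLight luminescence, normalized to neutral DMSO wells.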
In general terms: In qHTS, concentration-response curves come from the screen itself.

Assay [12] concerns the target Pyruvate kinase PKM (Homo sapiens) (UniProt P14618). Description: qHTS Assay for Activators of Human Muscle Pyruvate Kinase (AID 954; active = well fitted curve in the direction sought with a large enough effect, not every such curve was filed as active;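 also: 0% = uninhibited enzyme and -100% = no enzyme or full thiadiazolimine inhibition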). A digest of the protocol:
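PKM2, human, >95% pure, 0.1 nM; PEP 0.5 mM (Km), ADP 0.1 mM; 50 mM imidazole pH 7.2, 50 mM KCl, 0.01% Tween 20, 0.05% BSA; 1 h RT; luciferase luminescence readout.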

In assay [13] the target is Alpha-galactosidase A (Homo sapiens) (UniProt P06280). Description: Counterscreen for Glucocerebrosidase Inhibitors: qHTS Assay for Human alpha-Galactosidase at pH 4.5 (AID 992). Also: 0% is about no effect. A digest of the protocol:
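Fluorogenic 4-MU alpha-D-galactoside (80 uM) hydrolysis, 2 nM enzyme, pH 4.5 citrate buffer + 0.005% Tween-20; 20 min RT; NaOH/glycine pH 10 stop; Ex365/Em440. Compounds titrated 0.7 nM–77 uM; Hill-equation AC50.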

Assay [14] deals with alpha-glucosidase (Oryza sativa, rice) (UniProt Q653V4). The assay is described as follows: Counterscreen for Glucocerebrosidase Inhibitors: qHTS Assay for Rice alpha-Glucosidase at pH 5.0 (AID 997).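 Also: 0% = full activity with enzyme and -100% = basal without enzyme.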 The method in brief: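 Endpoint fluorogenic assay at pH 5.0: compounds (0.7 nM to 77 uM) titrated against 4 nM rice enzyme and 400 uM 4-MU-alpha-glucoside for 20 min at room temperature; NaOH/glycine stop, read ex 365/em 440 nm, Hill-fitted AC50.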
(In general: A counterscreen serves to expose hits that act by an unwanted route or on another target.)

Assay [15] in a line: Validation of Assay for Modulators of Lamin A Splicing (AID 1459; active = well fitted curve in the direction sought with a large enough effect in the signal ratio; the % refers to the signal ratio;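 also: cells exposed to compound for two days before reading; 0% is about no effect; ratio rise marks activators and ratio drop marks inhibitors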). The method in brief: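 HeLa S3 lamin A-EGFP/DsRed2 stable clone, 600 cells/well, Opti-MEM 2% FBS; compounds by pin tool; 48 hrs, 37 °C/5% CO2; Acumen 488 nm scan, objects 10-100 um; GFP/RFP intensity ratio.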
A short description of assay [16]: qHTS Assay for Lipid Storage Modulators (AID 1519; calls by dose curve). The note with it: Drosophila S3 cells, BODIPY lipid droplet/cell ratio, laser cytometry, cells loaded with oleic acid. A digest of the protocol:
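Cells seeded at 5,000 per well were treated with compounds over a concentration series and loaded with oleic acid (400 uM, as added). Lipid droplet fluorescence (488 nm excitation, 500-530 nm channel) was read by laser-scanning cytometry and normalized to 20 uM Triacsin C.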

Assay [17] addresses DNA repair nuclease/redox regulator APEX1 (Homo sapiens) (UniProt P27695). The assay is described as follows: qHTS Validation Assay for Inhibitors of the Human Apurinic/apyrimidinic Endonuclease 1 (APE1) (AID 1705). The method in brief: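 qHTS, 1536-well. APE1 + cpd 15 min RT → 50 nM TAMRA/BHQ-2 THF-abasic dsDNA substrate → kinetic fluorescence, 3 reads/60 s; delta(read3−read1) = reaction progress. No-enzyme buffer = negative control.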

Assay [18] can be described thus: Counterscreen for APE1 Inhibitors: Fluorescent Dye Displacement Validation Assay (AID 1707).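 Also: plate controls were ThO with dsDNA and no compound for no effect and ThO without dsDNA for full effect.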 The method in brief: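 Endpoint fluorescence read at 480 nm excitation / 540 nm emission; DNA-binding compounds lower signal by displacing 250 nM Thiazole Orange from 50 nM dsDNA containing a tetrahydrofuran abasic site, Tris-HCl pH7.5 buffer with NaCl and MgCl2.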
Assay [19] concerns the target Endonuclease 4 (Escherichia coli (strain K12)) (UniProt P0A6C1). Description: Counterscreen for APE1 Inhibitors: qHTS Validation Assay for Inhibitors of Endonuclease IV (AID 1708). Also: % is scaled to controls: 0 for no effect and ±100 for the full control effect. The method in brief: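 Incision of a double-stranded 50 nM TAMRA/BHQ-2 abasic substrate was followed kinetically (525/598 nm, reads every 60 s) after 15 min enzyme–compound preincubation with 2 nM EndoIV in pH 7.5 Tris buffer with MgCl2, DTT and Tween-20; concentration-response format.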

Results filed as inconclusive are left out. The source made the active and inactive calls. Unless noted, calls follow the shape of the dose curve; as a rule, active = well fitted curve in the direction sought with a large enough effect; inconclusive = small, poorly fitted or top-dose-only effect, or another doubt; inactive = no such curve, though single readings can be large; an effect the other way counts as inactive or inconclusive. Bounds are passed on as bounds.

Glucocorticoid receptor (Homo sapiens), sequence (P04150 whole entry, looked up): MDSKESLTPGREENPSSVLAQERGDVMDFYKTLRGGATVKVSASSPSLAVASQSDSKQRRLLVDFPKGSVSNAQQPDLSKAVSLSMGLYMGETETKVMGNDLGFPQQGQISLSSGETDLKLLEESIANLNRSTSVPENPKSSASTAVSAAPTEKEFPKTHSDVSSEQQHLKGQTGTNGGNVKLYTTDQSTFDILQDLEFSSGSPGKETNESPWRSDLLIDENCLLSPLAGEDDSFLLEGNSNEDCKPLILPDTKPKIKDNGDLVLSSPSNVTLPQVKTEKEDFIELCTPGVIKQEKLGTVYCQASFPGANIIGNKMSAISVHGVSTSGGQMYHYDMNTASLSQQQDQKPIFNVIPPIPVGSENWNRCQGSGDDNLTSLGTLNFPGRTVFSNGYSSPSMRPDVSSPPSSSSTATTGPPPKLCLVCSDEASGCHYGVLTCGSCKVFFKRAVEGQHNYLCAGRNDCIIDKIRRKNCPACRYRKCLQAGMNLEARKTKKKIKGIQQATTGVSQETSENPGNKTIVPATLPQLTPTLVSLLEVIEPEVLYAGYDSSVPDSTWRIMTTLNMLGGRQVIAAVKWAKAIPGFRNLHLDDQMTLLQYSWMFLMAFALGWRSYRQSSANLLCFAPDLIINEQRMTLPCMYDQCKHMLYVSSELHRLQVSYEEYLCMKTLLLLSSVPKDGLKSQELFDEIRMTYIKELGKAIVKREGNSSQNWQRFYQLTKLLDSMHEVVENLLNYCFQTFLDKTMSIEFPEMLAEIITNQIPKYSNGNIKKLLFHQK
Alpha-galactosidase A (Homo sapiens), sequence (P06280 whole entry, looked up): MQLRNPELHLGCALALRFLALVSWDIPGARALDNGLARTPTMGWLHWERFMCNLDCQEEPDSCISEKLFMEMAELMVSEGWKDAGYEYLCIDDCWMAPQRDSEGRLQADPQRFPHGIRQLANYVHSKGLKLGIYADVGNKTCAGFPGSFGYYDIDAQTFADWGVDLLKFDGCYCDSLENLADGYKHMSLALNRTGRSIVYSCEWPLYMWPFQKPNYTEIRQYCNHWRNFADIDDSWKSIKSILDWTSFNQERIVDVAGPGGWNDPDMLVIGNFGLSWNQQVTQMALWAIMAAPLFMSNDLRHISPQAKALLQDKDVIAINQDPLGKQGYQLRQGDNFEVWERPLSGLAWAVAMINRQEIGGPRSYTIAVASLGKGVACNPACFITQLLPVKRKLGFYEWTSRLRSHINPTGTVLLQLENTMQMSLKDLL
Pyruvate kinase PKM (Homo sapiens), sequence (P14618 whole entry, looked up): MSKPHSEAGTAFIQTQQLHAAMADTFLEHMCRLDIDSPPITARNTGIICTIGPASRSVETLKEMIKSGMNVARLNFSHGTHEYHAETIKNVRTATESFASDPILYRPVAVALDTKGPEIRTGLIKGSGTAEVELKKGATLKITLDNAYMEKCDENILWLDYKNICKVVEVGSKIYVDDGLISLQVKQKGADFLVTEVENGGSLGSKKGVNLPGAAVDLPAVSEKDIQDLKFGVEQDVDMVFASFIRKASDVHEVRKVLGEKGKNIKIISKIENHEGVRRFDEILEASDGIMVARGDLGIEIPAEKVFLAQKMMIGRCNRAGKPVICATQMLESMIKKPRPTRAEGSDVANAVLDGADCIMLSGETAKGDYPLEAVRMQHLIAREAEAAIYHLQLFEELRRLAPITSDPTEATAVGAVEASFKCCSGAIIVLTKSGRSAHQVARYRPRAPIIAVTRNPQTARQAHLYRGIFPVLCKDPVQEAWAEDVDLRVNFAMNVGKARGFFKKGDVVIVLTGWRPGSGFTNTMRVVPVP
Guanine nucleotide-binding protein G(i) subunit alpha-1 (Homo sapiens), sequence (P63096 whole entry, looked up): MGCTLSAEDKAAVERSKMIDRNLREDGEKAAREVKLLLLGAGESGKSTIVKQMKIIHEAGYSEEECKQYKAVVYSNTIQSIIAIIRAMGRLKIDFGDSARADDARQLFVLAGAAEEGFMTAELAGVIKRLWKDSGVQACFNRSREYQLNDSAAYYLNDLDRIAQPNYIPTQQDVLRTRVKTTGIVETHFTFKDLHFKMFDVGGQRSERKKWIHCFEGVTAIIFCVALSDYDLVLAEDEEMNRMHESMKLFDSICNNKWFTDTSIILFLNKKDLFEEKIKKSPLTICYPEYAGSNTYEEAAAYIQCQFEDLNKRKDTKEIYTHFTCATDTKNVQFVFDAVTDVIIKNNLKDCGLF
Pyruvate kinase (Leishmania mexicana), sequence (Q27686 2-499 E452W): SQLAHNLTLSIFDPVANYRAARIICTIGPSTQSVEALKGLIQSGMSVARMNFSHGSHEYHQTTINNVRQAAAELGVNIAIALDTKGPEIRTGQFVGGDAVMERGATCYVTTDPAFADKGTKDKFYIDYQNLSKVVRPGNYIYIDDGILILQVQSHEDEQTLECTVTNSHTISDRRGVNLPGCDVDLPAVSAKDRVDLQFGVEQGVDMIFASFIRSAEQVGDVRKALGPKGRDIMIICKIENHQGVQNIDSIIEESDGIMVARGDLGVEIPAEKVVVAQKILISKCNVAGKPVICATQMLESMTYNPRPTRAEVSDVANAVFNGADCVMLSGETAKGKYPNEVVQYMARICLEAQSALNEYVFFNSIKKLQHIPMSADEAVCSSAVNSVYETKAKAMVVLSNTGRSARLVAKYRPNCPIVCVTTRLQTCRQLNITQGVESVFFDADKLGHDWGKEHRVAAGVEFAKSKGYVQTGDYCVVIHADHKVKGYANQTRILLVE
DNA repair nuclease/redox regulator APEX1 (Homo sapiens), sequence (P27695 whole entry, looked up): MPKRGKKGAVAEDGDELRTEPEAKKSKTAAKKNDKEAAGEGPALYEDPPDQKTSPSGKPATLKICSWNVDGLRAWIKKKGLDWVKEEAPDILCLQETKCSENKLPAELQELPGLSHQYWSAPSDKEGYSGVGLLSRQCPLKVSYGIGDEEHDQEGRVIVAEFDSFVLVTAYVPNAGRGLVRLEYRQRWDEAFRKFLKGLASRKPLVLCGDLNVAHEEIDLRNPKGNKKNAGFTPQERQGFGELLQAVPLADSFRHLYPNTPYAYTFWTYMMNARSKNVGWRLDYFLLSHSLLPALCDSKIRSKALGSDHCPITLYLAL
Muscarinic acetylcholine receptor M1 (Rattus norvegicus), sequence (P08482 whole entry, looked up): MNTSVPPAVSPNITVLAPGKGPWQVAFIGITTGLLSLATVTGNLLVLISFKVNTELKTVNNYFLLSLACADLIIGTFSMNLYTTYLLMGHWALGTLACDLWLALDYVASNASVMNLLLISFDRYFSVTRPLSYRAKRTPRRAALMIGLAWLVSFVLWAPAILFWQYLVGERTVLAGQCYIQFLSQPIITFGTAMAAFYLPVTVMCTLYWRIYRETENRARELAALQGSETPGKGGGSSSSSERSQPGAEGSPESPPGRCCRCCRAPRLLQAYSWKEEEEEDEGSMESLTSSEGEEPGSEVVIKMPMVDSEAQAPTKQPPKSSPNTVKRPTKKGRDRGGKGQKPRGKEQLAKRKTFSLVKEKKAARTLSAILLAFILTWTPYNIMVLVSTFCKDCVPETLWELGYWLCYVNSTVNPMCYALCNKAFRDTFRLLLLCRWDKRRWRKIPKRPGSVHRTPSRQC

Regarding `Cc1cccc(C)c1NC(=O)C[N+](C)(C)C`, the activity change, negative = inhibition in assay [1] is 0.892% (inactive); in [2] it was 11.6% (inactive); in assay [16] (at 57.5 µM (top of the series)), -1.34% (inactive). Besides, the activity, negative = inhibition in assay [3] was 8.11% (inactive). The Potency in assay [4] and in [5] was > 46 µM (inactive) in each case. Besides, the Potency entry in assay [6], in assay [7], in assay [9], in [10], in [11] and in assay [17] was “inactive” in each case. Also, the Potency result in [18] and in assay [19] was “inactive” each time. Moreover, the call in assay [8], in assay [12], in [13], in assay [14] and in [15] was inactive. Moreover, the max response in [16] (measured here: cell count channel max response) was -10.6%; in assay [16] (measured here: lipid channel max response) it was -11.6%.
